# According to PubChem BioAssay:
# The source made the active and inactive calls.
# Columns and labels:
# [1] = test system: XIP peptide (Xip251-270) binding; assay: XIP fragment 251-270 binding compounds – biochemical, small-molecule microarray, fluorescence 635/667 nm, 0.1 µg/mL protein, primary screen (AID 1182); details: fluorescent protein binding, 635 nm, higher = more signal, called active from +8 up or from −8 down
# XIP peptide (Xip251-270) = assay: compounds binding XIP fragment 251-270 – biochemical, small-molecule microarray, fluorescence 635/667 nm, 0.5 µg/mL protein, primary screen (AID 1183); details: fluorescence 635 nm, higher = more signal
# [2] = blood-stage malaria parasite viability loss – strain 3D7, DAPI fluorescence, 100 nL, primary screen (AID 1184);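 note: parasites grown inside human red blood cells in medium with human serum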; details: P. falciparum 3D7 growth, 3 d, higher = more signal
# [3] = biological target: Homeobox protein Hox-A13 (Mus musculus) (UniProt Q62424); assay: disruptors of Hoxa13 oligonucleotide interaction – biochemical, fluorescence polarization, labeled oligonucleotide, primary screen (AID 1185); details: Hoxa13:DNA binding, 15 min, higher = more signal, called active from +8 up or from −8 down
# Sequence of Homeobox protein Hox-A13 (Mus musculus) (Q62424 whole entry, looked up): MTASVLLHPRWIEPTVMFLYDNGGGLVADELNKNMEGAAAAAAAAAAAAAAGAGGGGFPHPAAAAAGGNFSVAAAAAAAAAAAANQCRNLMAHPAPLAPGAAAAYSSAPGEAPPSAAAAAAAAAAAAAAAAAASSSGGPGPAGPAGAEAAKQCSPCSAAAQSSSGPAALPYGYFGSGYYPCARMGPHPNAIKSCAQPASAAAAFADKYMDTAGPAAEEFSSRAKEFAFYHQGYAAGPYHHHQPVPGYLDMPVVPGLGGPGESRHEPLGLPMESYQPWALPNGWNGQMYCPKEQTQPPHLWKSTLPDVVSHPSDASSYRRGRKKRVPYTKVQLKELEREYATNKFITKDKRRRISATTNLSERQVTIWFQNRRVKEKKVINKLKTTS
Compound,composite z-score [1],composite z-score (XIP peptide (Xip251-270)),z-score [2],z-score [3]
O=C1[C@H]2[C@H]3[C@H](O)[C@H](O)CC(=NO[C@@H]4O[C@H](CO)[C@@H](O)[C@H](O)[C@H]4O)[C@H]3CC[C@H]2C(=O)N1Cc1ccc2c(c1)OCO2,-0.0799 (inactive),0.0812,0.185,-0.567 (inactive)
CC(CCN1CCCCc2nc(C)c(C)cc21)=NOC(C)CN1CCCCc2nc(C)c(C)cc21 (centres undefined),0.29 (inactive),0.805,-0.883,-5.75 (inactive)
CCOC(=O)CCN1C(=O)[C@H]2[C@H]3[C@H](O)[C@H](O)CC(=NOC[C@@H](O)COCc4ccco4)[C@@H]3CC[C@H]2C1=O,-0.159 (inactive),0.807,1.93,-0.692 (inactive)
CO[C@H]1COC(=O)CC=C[C@H](C)[C@@H](NS(=O)(=O)c2ccc(C)cc2)COC(=O)CC=C[C@@H]1C,-0.116 (inactive),0.0878,-0.648,1.31 (inactive)
C=CC[C@@H]1C=C[C@H](ON=C[C@@H](OC)[C@H](C)C=CCC(=O)OC)[C@@H](CO)O1,-0.0604 (inactive),0.168,0.167,-0.413 (inactive)
COc1ccc(O[C@H]2C=C[C@@H](c3ccccc3)O[C@@H]2COC(=O)N2CCCCC2)cc1,-0.275 (inactive),-0.216,-0.43,-3.83 (inactive)
CO[C@@H]1COC(=O)CCC[C@@H](C)[C@H](OC)COC(=O)[C@H](Cc2ccccc2)NC(=O)CC=C[C@H]1C,0.0232 (inactive),-0.282,-1.34,-3.5 (inactive)
CO[C@@H]1COC(=O)CC=C[C@@H](C)[C@@H]2C=C[C@H](O)[C@@H](COC(=O)[C@H](C)NC(=O)CC=C[C@H]1C)O2,0.78 (inactive),0.437,-0.117,-3.61 (inactive)
C[C@@H](c1ccccc1)N1C(=O)[C@H]2[C@H]3[C@H](O)[C@H](O)CC(=NOC[C@@H](O)COCc4ccco4)[C@@H]3CC[C@H]2C1=O,-0.201 (inactive),-0.287,-0.842,-1.25 (inactive)
COC(=O)CC1OC1[C@H](C)[C@@H](OC)C(C)C (some centres undefined),-0.0835 (inactive),-0.739,0.599,-4.65 (inactive)
COc1ccc(O[C@H]2C=C[C@@H](c3ccccc3)O[C@@H]2COC(=O)CCC(C)=NOC[C@@H](C)[C@H](OCc2ccccc2)C(C)C)cc1,0.294 (inactive),-0.794,-0.925,-0.43 (inactive)
C=COC[C@H]1CN2[C@@H](CC[C@@H](C)[C@@H]2c2ccc(Br)cc2)C(=O)O1,0.299 (inactive),0.719,0.0315,-2.37 (inactive)
CO[C@@H]1COC(=O)CC=C[C@@H](C)[C@H](OC)COC(=O)[C@H](COCc2ccccc2)NC(=O)CC=C[C@H]1C,0.025 (inactive),-0.988,-0.17,-1.64 (inactive)
C=CC[C@@H]1C=C[C@H](ON=C2c3cc(OC)ccc3O[C@H](c3cccc(OC)c3)[C@H]2O)[C@@H](CO)O1,0.0897 (inactive),-0.479,0.888,-5.69 (inactive)
Cc1cc2c(nc1C)CCCN2CC(C)ON=C1[C@H]2CCn3c(=O)n(-c4ccccc4)c(=O)n3[C@H]2[C@H](O)[C@@H]2O[C@H]12 (some centres undefined),0.117 (inactive),0.32,0.0318,-8.15 (active)
c1ccc(C2NCCc3c2[nH]c2ccccc32)cc1 (centres undefined),0.657 (inactive),0.4,-0.811,-0.654 (inactive)
COC(=O)[C@@H]1CC[C@H](C)[C@@H](c2ccc(C)cc2)N1C(=O)c1ccc(C=NOC(C)CN2CCCCc3nc(C)c(C)cc32)cc1 (some centres undefined),-0.206 (inactive),0.51,-1.76,-3.03 (inactive)
CCOC(=O)CCN1C(=O)[C@H]2[C@H]3[C@H](O)C=CC(=O)[C@@H]3CC[C@H]2C1=O,0.58 (inactive),0.0156,-0.0439,-0.525 (inactive)
COC(=O)CC=C[C@@H](C)[C@@H](C=NO[C@H](C)c1cn([C@@H]2COC[C@H]2O)nn1)OC,-0.107 (inactive),0.446,0.354,0.0624 (inactive)
CO[C@H]1COC(=O)[C@@H]2CCCN2C(=O)CC=C[C@@H](C)[C@H](OC)COC(=O)CC=C[C@@H]1C,0.371 (inactive),0.298,0.372,-0.346 (inactive)
CC(CCN1CCc2nc(-c3ccccc3)c(-c3ccccc3)cc2C1)=NOC(C)CN1CCCCc2nc(C)c(C)cc21 (centres undefined),0.685 (inactive),0.312,0.0201,-4.25 (inactive)
